In the library only some 19% were active in any assay of this set; here they are far more common.
DT40 TDP1 CPT: growth inhibition of DT40 Tdp1-/-;hTDP1 cells with camptothecin (screen for TDP1 inhibitors) | AID 686979 | chicken DT40 Tdp1-/-;hTDP1 cells + 20 nM CPT, ATP luminescence, 48 h | Potency, µM (doses to about 46.2 µM), inactives show at the top dose activity change, negative = growth inhibition, most hits filed as inhibitors | 420,000 compounds, 12% hits; note: nearly all actives have a fitted effect of over 55% in size
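Chicken DT40 Tdp1-/- cells stably complemented with human TDP1 were seeded at 400 cells/well in medium containing 20 nM camptothecin, exposed to pin-transferred compounds, and grown at 37 °C for at least 48 hr. Viability was read as ATP luminescence.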
KB-3-1 tox: KB-3-1 parental cell cytotoxicity; KB-3-1 viability, CellTiter-Glo ATP luminescence, 72 h; Potency, µM (series often up to 46.1 µM), hits mostly cytotoxic; 400,000 compounds, 1.4% hits; AID 1347075; note: nearly all actives have a fitted effect of over 60% in size
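KB-3-1 cells, DMEM (no phenol red) + 10% FBS; compound by pin transfer, 72 h, 37 °C. Readout: CellTiter-Glo luminescence after 10 min. Data normalized, curve-fitted.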
HT1080 IDH1KD tx: kills HT-1080 cells with IDH1 knockdown. HT-1080 IDH1 knockdown viability, ATP luminescence, 48 h. Potency, µM (highest dose often 46.1 µM), for the others: at the top dose activity, negative = toxicity, most hits filed as cytotoxic. 360,000 compounds, 2% hits;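 note: 0% = DMSO wells and -100% = cell-free medium wells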
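Luminescent ATP read-out (CellTiter-Glo, 10 min at room temperature) after 48 h compound exposure at 37 °C gave viability of IDH1-knockdown HT-1080 cells. Activity was normalised to DMSO and cell-free wells, then fitted as concentration-response curves.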
HT1080-NT tox: kills 2HG-producing HT-1080-NT fibrosarcoma cells. HT-1080-NT fibrosarcoma viability, CellTiter-Glo ATP luminescence, 48 h. Potency, µM (doses to about 46.1 µM), for the others: top-dose activity, negative = less viability, actives largely listed as cytotoxic. 360,000 compounds, 1.6% hits;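 note: NT is the 2HG producing partner of a matched IDH1 knockdown line; 0% = DMSO-treated cells and -100% = media-only wells without cells; nearly all actives have a fitted effect of over 55% in size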
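Fibrosarcoma NT cells, 750 per well in 5% FBS RPMI, were exposed to compound for 48 hours. Viability: CellTiter-Glo luminescence.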
TDP1 cell noCPT: qHTS for Inhibitors of human tyrosyl-DNA phosphodiesterase 1 (TDP1): qHTS in cells in absence of CPT; 420,000 compounds, 15% hits; DT40 Tdp1-/- hTDP1 cells, no CPT, ATP luminescence, 48 h; AID 686978, 2013; Potency, µM (doses to about 46.2 µM), inactives show at the top dose activity change, negative = growth inhibition, most hits filed as inhibitors; note: nearly all actives have a fitted effect of over 55% in size
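Chicken DT40 Tdp1-/- cells complemented with human TDP1, screened without camptothecin (DMSO vehicle only), 400 cells/well. Compounds pin-transferred, cells incubated at 37 °C for at least 48 hr. Growth read as ATP-dependent luminescence (CellTiter-Glo, 30 min at RT).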
KB-V1 cytotox: KB-V1 MDR subline cytotoxicity | AID 1347076 | Potency, µM (doses to about 46.1 µM), hits mostly cytotoxic | 400,000 compounds, 3.4% hits | KB-V1 MDR cells viability, CellTiter-Glo, 72 h; note: nearly all actives have a fitted effect of over 60% in size
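Readout: CellTiter-Glo luminescence, 10 min after addition. Cells: KB-V1 MDR subline, 72 h at 37 degrees C with compound. Analysis: corrected, normalized data fitted to concentration-effect curves.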
* = called active by the depositor; i = inactive; ? = inconclusive; . = no result shown; [ ] = another dose, or the depositor's remark. Calls come from the whole dose curve; as a rule, active = well fitted curve in the direction sought with a large enough effect; inconclusive = small, poorly fitted or top-dose-only effect, or another doubt; inactive = no such curve, though single readings can be large; an effect the other way counts as inactive or inconclusive. Unless noted, % is set by controls: 0 for no effect and ±100 for the full control effect; potency is the fitted concentration of half-maximal effect.

SMILES	DT40 TDP1 CPT	KB-3-1 tox	HT1080 IDH1KD tx	HT1080-NT tox	TDP1 cell noCPT	KB-V1 cytotox
CCOC(=O)[C@]12CCC=C1N(CCC1=CCCCC1)C(=O)[C@H](CC(=O)NCCCOC)C2	-22%	i	5%	27%	?	i
O=C(CC(=O)N/N=C\c1ccccc1)NCCc1ccccc1	-5%	i	16%	-1%	-1%	i
CCOC(=O)C1=C(C)NC(C)=C(C(=O)OCCNC(=O)c2cccnc2)C1c1cccc([N+](=O)[O-])c1 (stereo unspecified)	23µM*	i	-14%	-9%	?	i
O=C(CN1CCN(S(=O)(=O)c2ccccc2)CC1)Nc1ccccc1C(=O)NC1CC1	-14%	i	14%	6%	?	6.5µM*
O=C(CSc1nc2cc(Cl)ccc2s1)NC(=O)NCc1ccco1	-13%	i	-2%	?	?	i
CN(C)CCCn1c(SCC(=O)N2c3ccccc3Sc3ccccc32)nc2ccccc2c1=O	?	?	?	18µM*	23µM*	?
Cc1ccc(N(CC(=O)NC2CCCC2)C(=O)CNC(=O)c2cccs2)cc1F	2%	i	9%	14%	-3%	?
CC(=O)NCCNC(=O)C1Cc2c(-c3cccc(NC(C)=O)c3)ccnc2O1 (stereo unspecified)	0%	i	27%	?	1%	i
O=C(COC(=O)C12CC3CC(CC(O)(C3)C1)C2)Nc1cccc(Br)c1	?	i	0%	1%	-24%	i
Cc1ccc2c(c1)C(=C(C#N)C#N)C(=O)N2CCN1CCOCC1	16µM*	i	-4%	-5%	?	i
CC(C)CN1C(=O)C(=Nc2cccnc2)c2ccccc21	3.7µM*	?	-1%	?	4.6µM*	?
CCCOc1ccc(C(O)(CCC)CCN2CCCCC2)cc1 (stereo unspecified)	21µM*	?	-4%	-4%	23µM*	i
O=Cc1cccc(OC(=O)Nc2ccccc2)c1	8%	i	22%	3%	?	i
CCOC(=O)C1CCCN(C(=O)c2c(C)nn(-c3ccc(F)cc3)c2-n2cccc2)C1 (stereo unspecified)	.	i	.	.	.	?
COc1ccc(OC)c(CC2C(=O)Nc3ccc(Br)cc32)c1 (stereo unspecified)	10µM*	.	.	.	7.3µM*	.
CCCCN(C)CC(O)Cn1cc(/C=C/C(=O)c2cccs2)c2ccccc21 (stereo unspecified)	18µM*	?	4%	0%	?	?
C=CCOc1c(Cl)cc(CNc2ccc(N(C)C)cc2)cc1OC	6.5µM*	?	16µM*	-15%[9.24 µM]	6.5µM*	5.2µM*
O=C(CCn1cnc2ccccc2c1=O)Nc1nc(-c2ccc(Br)cc2)cs1	?	?	-23%	-13%	16µM*	i
O=C(COc1ccccc1)Nc1ccc2nc(SCC(=O)N3CCOCC3)sc2c1	18µM*	.	.	.	15µM*	.
CC(NC(=O)c1ccc2c(c1)sc1nc(-c3ccc(F)cc3)cn12)C12CC3CC(CC(C3)C1)C2 (stereo unspecified)	-10%	.	.	.	-7%	.
COc1ccccc1CNC(=O)Cn1cc2c(n1)-c1c(oc(C(=O)N3CCOCC3)c1C)CC2	?	.	.	.	23µM*	.
COc1ccc(N2CCN(C(=O)c3ccc4c(c3)N(Cc3cc(C)ccc3C)C(=O)c3ccccc3S4=O)CC2)cc1 (stereo unspecified)	15µM*	i	.	.	12µM*	i
Cc1cccc(C(=O)N2CCC(=O)N(C(COCc3cccc(Cl)c3)Cc3ccccc3)CC2)c1 (stereo unspecified)	?	?	-16%	-18%	16µM*	i
Cc1c(C(=O)OCCOC(C)C)[nH]c2c1C(=O)CC(c1ccco1)C2 (stereo unspecified)	0.023µM*	0.52µM*	0.33µM*	0.41µM*	0.0052µM*	0.46µM*
CC(C)CCn1c(=O)[nH]c2ccccc21	7%	i	10%	16%	-2%	i
SMILES	DT40 TDP1 CPT	KB-3-1 tox	HT1080 IDH1KD tx	HT1080-NT tox	TDP1 cell noCPT	KB-V1 cytotox
Cc1ccc2c(c1)C=CC(C)N2C(=O)c1ccccc1 (stereo unspecified)	?	i	-21%	-17%	16µM*	i
Cc1ccccc1OCC(=O)N/N=C/c1ccc(Sc2nc3ccccc3s2)o1	?	?	?	-18%	16µM*	?
O=C(Cn1c2[n+](c3ccc(C(F)(F)F)cc31)CCCCC2)Nc1ccccc1	?	i	-1%	0%	-29%	i
O=C(c1ccc(S(=O)(=O)N2CCOCC2)cc1)N1CCN(S(=O)(=O)c2ccc(Cl)s2)CC1	?	i	6%	25%	16µM*	?
CN(C)CCN(Cc1ccccc1)C(=O)C1CCN(c2ncnc3c2nc2n3CCCCC2)CC1	-27%	i	-4%	1%	0%	i
Cc1csc(NC(=O)CSc2nc(C(C)C)nc3c2c(=O)n(C)c(=O)n3C)n1	10µM*	i	-10%	-28%	4.6µM*	i
COCCn1c(=O)c(-c2ccc(OC)cc2)nc2cnc(Oc3ccccc3)nc21	5%	.	.	.	-15%	.
COc1ccc(N(CC(=O)Nc2ccc3c(c2)OCCO3)S(=O)(=O)c2cccc(C)c2)cc1	26µM*	i	-17%	-13%	?	?
CCC(C)[C@H](NC(=O)N1CCCCCC1)C(=O)OC (stereo partly specified)	-5%	i	6%	-1%	0%	i
Cc1cc(=O)n2c(C(=O)Nc3ccc(F)c(Cl)c3)c(C(=O)Nc3cccc(C)c3C)sc2n1	?	i	.	.	?	i
O=[N+]([O-])c1c(NCCCO)cc(SCc2ccco2)c2nonc12	15µM*	i	?	-25%	21µM*	i
Cc1ccnc(NCc2c(O)ccc3ccccc23)c1	0%	i	2%	-7%	-17%	i
CCn1c(CNC(=O)c2ccco2)nnc1SCC(=O)Nc1ccccc1Cl	-16%	i	-1%	11%	-4%	i
Oc1ccccc1N1CCN(C(c2ccccc2)c2ccccc2)CC1	?	i	?	-19%	?	i
COc1ccc(C)cc1NC(=O)Cn1c(=O)ccc2cc(S(=O)(=O)N3CCCC3)ccc21	21µM*	i	.	.	21µM*	i
CC(C)NC(=O)C1(C)CN(S(C)(=O)=O)CC(=O)N1C1CCCCCC1 (stereo unspecified)	-17%	i	21%	19%	-21%	i
Cc1cc(C(=O)N2CCCC(N3CCN(c4ccc(F)cc4)CC3)C2)c(C)o1 (stereo unspecified)	23µM*	i	-20%	-1%	18µM*	?

Bioassay records (PubChem)
